Screening results (PubChem)
An excerpt weighted towards active compounds, which were near 1.8% of everything screened.
PrPC TRFRET: inhibitors of human cell surface prion protein PrPC, primary screen, cell-based, TR-FRET | 370,000 tested, 0.43% active | AID 720596, 2013 | Major prion protein (Homo sapiens), P04156 | TR-FRET read-out | inhibition, % at 13.8 µM; in the data active means inhibition above about 24%
PfHsp40 yeast: rescue of yeast from PfHsp40 toxicity, primary screen, S. cerevisiae, ATP luminescence; 340,000 tested, 0.68% active; AID 504582, 2011; S. cerevisiae expressing PfHsp40, growth rescue; growth rescue, % at 12.5 µM; in the data active means growth rescue above about 28%, passing the limit was not always enough;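 further: yeast W303a lacking pdr1 and pdr3 grown in galactose medium; growth measured after three days at 30 °C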
MazEF act: activators of E. coli MazEF toxin-antitoxin RNase, primary screen, biochemical, fluorescence, uHTS | FAM/BHQ RNA-DNA oligo cleavage fluorescence, 5 h | activation, % at 20 µM | 350,000 tested, 0.32% active | AID 504720, 2011; in the data active means activation above about 50%
Target sequence (P0AE70 whole entry, looked up): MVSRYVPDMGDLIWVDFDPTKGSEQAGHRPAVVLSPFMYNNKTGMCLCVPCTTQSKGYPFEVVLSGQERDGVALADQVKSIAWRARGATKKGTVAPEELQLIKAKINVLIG
PrP 5UTR inh: inhibition of PrP 5' UTR reporter expression. cell-based PrP 5' UTR mRNA reporter, plate reader. inhibition, % (test concentration not listed). 340,000 tested, 0.35% active; in the data active means inhibition above about 52%
PriA SSB inh: inhibitors of Klebsiella pneumoniae PriA binding to SSB C-terminal tail, primary screen, biochemical, AlphaScreen | AlphaScreen SSBct-PriA binding, biotinylated peptide | inhibition, % at 33 µM | 430,000 tested, 0.6% active; in the data active means inhibition mostly above about 37%, no sharp cut-off; inactive means mostly below about 20%
PrP UTR cherry: prion 5' UTR mRNA inhibition, cherry-pick retest; shares compounds with PrP 5UTR inh; cell-based prion protein 5' UTR reporter, plate reader; inhibition, % at 2.5 µM; 1,100 tested, 48% active; AID 504592, 2011; in the data active means inhibition above about 54%
Of the large screens only hits and unclear results are named; the others gave an inactive call (follow-up assays come after a bar, where shown).

Cc1nc2ccc(Cl)cc2c(-c2ccccc2)c1CC(=O)O	none
O=C(CCCN1C(=O)/C(=C/c2ccccc2Cl)SC1=S)Nc1cccnc1	none
C[C@H]1CN([C@@H](C)CO)C(=O)c2cc(Br)cnc2O[C@@H]1CN(C)S(C)(=O)=O	none (no result: PfHsp40 yeast, PrP 5UTR inh, PriA SSB inh)
CC(CCN1CCC(CN2C(=S)NCC2Cc2ccccc2)CC1)c1ccccc1 (centres undefined)	none
O=C(N/N=C/c1ccc(-c2cccc([N+](=O)[O-])c2)o1)c1ccccc1O	none (no result: PriA SSB inh)
CCCN1C(=O)/C(=C/C=C2\N(CC)c3ccccc3C2(C)C)SC1=S	none
COc1ccc(C(=O)CC(=O)c2ccccc2O)cc1	none
O=C(O)c1cccc(-n2cccc2C=C2C(=O)c3ccccc3C2=O)c1	none
CCSc1n[nH]c(=S)s1	PrP 5UTR inh 77 | PrP UTR cherry inactive
Cc1ccc(N(C)S(=O)(=O)c2ccsc2C(=O)n2nc(C)cc2C)cc1	none (no result: PrPC TRFRET, PfHsp40 yeast, MazEF act, PrP 5UTR inh)
CCN(CC)C(=O)C1CCCN(c2ccc([N+](=O)[O-])cc2[N+](=O)[O-])C1 (centres undefined)	PrP 5UTR inh 70 | PrP UTR cherry inactive
OCCN1CCN(CC/C=C2/c3ccccc3Sc3ccc(Cl)cc32)CC1	PrP 5UTR inh 82 | PrP UTR cherry inactive
S=C(NCCc1ccccc1)NN=C1CCCCCC1	none
Cc1cccc(NC(=O)c2ccccc2NC(=O)Cc2ccccc2)c1C	none
Nc1cc(C(Cl)=C(Cl)Cl)c(S(N)(=O)=O)cc1S(N)(=O)=O	PrP 5UTR inh 64 | PrP UTR cherry inactive
O=C(NCCOc1ccc(-c2ccc(F)cc2)nn1)c1ccc2ccccc2c1	none (no result: PrPC TRFRET, PfHsp40 yeast, MazEF act, PrP 5UTR inh)
Cc1ccc(/C=C(\C#N)C(=O)Nc2c(C)cccc2C)s1	none
Oc1c(Cl)cc(Cl)cc1C=Nc1ccc(N2CCOCC2)cc1	none
CCN(CC)S(=O)(=O)c1ccc(-c2nc(C#N)c(NCc3ccc4c(c3)OCO4)o2)cc1	none (no result: PrPC TRFRET, PfHsp40 yeast, MazEF act, PrP 5UTR inh)
O=C1OCCN1C(=O)[C@H]1[C@H](c2ccccc2)C(c2ccc(F)cc2)=NN1c1ccc(Br)cc1	PrP 5UTR inh 67 | PrP UTR cherry inactive
O=c1[nH]cnc2c1ncn2[C@@H]1O[C@H](CO)[C@@H](O)[C@H]1O	PrP 5UTR inh 79 | PrP UTR cherry inactive
CCOC(=O)N(C)c1ccc(C(O)(C(=O)OC)C(F)(F)F)cc1 (centres undefined)	none
CC12CCC(O)CC1CCC1C2CCC2(C)C(C3=CC(=O)OC3)CCC12O (centres undefined)	PrP 5UTR inh 79 | PrP UTR cherry 82
Cc1ccc(S(=O)(=O)N2c3ccccc3OC(C(=O)OC(C)(C)C)(C(=O)OC(C)(C)C)C2CC(=O)c2ccccc2)cc1 (centres undefined)	none (no result: PfHsp40 yeast, MazEF act, PrP 5UTR inh, PriA SSB inh)
COc1ccc(C(=O)Nc2nc3ccccc3s2)c(OC)c1	PrP 5UTR inh 95 | PrP UTR cherry 95
O=[N+]([O-])c1ccc(Oc2cccc3cccnc23)c(Cl)c1	none
C=Cc1cc(OC)c2c(c1)c(=O)oc1c2cc(OC)c2c(O)ccc(C3OC(C)C(O)C(C)(O)C3O)c21 (centres undefined)	PrPC TRFRET 31, PrP 5UTR inh 68 | PrP UTR cherry 75
O=C(/C=C/c1ccccc1)Nc1cccc(C(=O)O)c1	PrP 5UTR inh 80 | PrP UTR cherry 82
COc1cc(SC)ccc1C(=O)Nc1ncc(C)s1	PrP 5UTR inh 74 | PrP UTR cherry 69
COc1ccccc1C(=O)Nc1nc2ccccc2s1	PrP 5UTR inh 92 | PrP UTR cherry 93
COc1ccc(S(=O)(=O)Nc2cccc(-n3cnnn3)c2)cc1OC	none
O=C(NCC(c1cccnc1)N1CCN(c2ccc(F)cc2)CC1)C1CCCCC1 (centres undefined)	PfHsp40 yeast 70, PrP 5UTR inh 69 | PrP UTR cherry inactive
